Data as given in PubChem BioAssay (EPA / NIEHS).
Results filed as inconclusive are left out. A structure can be active in one record and inactive in another. Calls of active or inactive are those of the source. The calls were made as follows: active = hit-call score of the fitted dose curve at least 0.9, where 1 is the maximum; inconclusive = response in the unintended direction; inactive = score below 0.9.

Target: Cellular tumor antigen p53 (Homo sapiens) (UniProt P04637)
Test: TOX21_p53_BLA_p4_ratio: Tox21 HCT-116 p53 Agonism Beta-lactamase Assay, Ratio, Phase 4 (AID 2283601)
Summary of the method: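 HCT-116 p53 beta-lactamase reporter cells (4000/well) preincubated 5 h, then compound (217-fold dilution of DMSO stock) for 16 h at 37C. CCF4-AM substrate added 2 h at room temperature; 460/530 nm emission ratio fitted upward versus DMSO.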

Chain of Cellular tumor antigen p53 (Homo sapiens) (P04637 whole entry, looked up): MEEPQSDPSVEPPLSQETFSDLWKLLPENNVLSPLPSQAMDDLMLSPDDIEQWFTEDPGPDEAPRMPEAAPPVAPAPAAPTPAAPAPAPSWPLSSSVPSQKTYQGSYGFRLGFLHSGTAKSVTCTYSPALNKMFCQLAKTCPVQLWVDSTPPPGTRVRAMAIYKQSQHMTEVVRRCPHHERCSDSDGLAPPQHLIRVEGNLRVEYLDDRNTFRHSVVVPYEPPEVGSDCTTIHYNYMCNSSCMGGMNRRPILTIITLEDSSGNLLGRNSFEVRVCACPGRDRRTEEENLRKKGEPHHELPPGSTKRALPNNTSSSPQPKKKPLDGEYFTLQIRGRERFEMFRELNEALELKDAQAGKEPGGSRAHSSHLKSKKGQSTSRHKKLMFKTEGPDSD

| SMILES | outcome | AC50 |
| --- | --- | --- |
| OCCCCO | inactive | – |
| CCOC(=O)CCN(SN(C)C(=O)Oc1cccc2c1OC(C)(C)C2)C(C)C | inactive | – |
| O=C(CBr)c1ccc(O)cc1 | inactive | – |
| O=[N+]([O-])c1ccc(Nc2ccccc2)cc1 | inactive | 43.1 µM (active) |
| O=S1(=O)OC(c2cc(Br)c(O)c(Br)c2)(c2cc(Br)c(O)c(Br)c2)c2ccccc21 | inactive | – |
| Nc1ccc(-c2ccccc2)cc1 | inactive | – |
| O=S(=O)(c1ccc(Cl)cc1)c1cc(Cl)c(Cl)cc1Cl | inactive | – |
| Cc1cc(C(C)(C)c2ccc(O)c(C)c2)ccc1O | – | 41.9 µM (active) |
| CCCCOC(=O)COC(=O)c1ccccc1C(=O)OCCCC | inactive | – |
| Cc1cc(Cl)ccc1OC(C)C(=O)O (stereo not given) | inactive | – |
| Clc1cc(C(Cl)(Cl)Cl)cnc1Cl | inactive | – |
| Cc1cc(SCc2sc(-c3ccc(C(F)(F)F)c(F)c3)nc2C)ccc1OCC(=O)O | – | 54.2 µM (active) |
| CS(=O)(=O)c1ccc(C(=O)C2C(=O)CCCC2=O)c(Cl)c1COCC(F)(F)F | inactive | – |
| CC(O)(CS(=O)(=O)c1ccc(F)cc1)C(=O)Nc1ccc(C#N)c(C(F)(F)F)c1 (stereo not given) | inactive | – |
| O=C=Nc1ccc(Cl)cc1 | inactive | – |
| Cc1cc(C(F)(C(F)(F)F)C(F)(F)F)ccc1NC(=O)c1cccc(I)c1C(=O)NC(C)(C)CS(C)(=O)=O | – | 56.9 µM (active) |
| O=c1oc2ccccc2c(O)c1C(CC(O)c1ccc(-c2ccc(Br)cc2)cc1)c1ccccc1 (stereo not given) | inactive | 20.4 µM (active) |
| O=C(NC(=O)c1c(F)cccc1F)Nc1cc(Cl)c(OC(F)(F)C(F)C(F)(F)F)cc1Cl (stereo not given) | inactive | – |
